Experimental data from the OligoGym collection.

These sequences were tested against SIRPD (assay: pooled miR-30 sensor sort-seq; sequence = guide strand). Conditions: shRNA.
Also: reference of the scale not given here.

Sequence	sensor-assay potency score (higher = more potent)
ATTTATTGTACGATCAAGCTGG	0.545
TTGAACCACAAGACAGGTCCAT	-0.0742
TTACTCTGGGAAAGTTACCTTG	-0.709
TGAACCACAAGACAGGTCCATT	-1.29
AAATTGTAGATTAATTTCCGGT	-0.422

The sequences below were run against SIRT4 in the same assay as above. Conditions: shRNA.

Sequence	sensor-assay potency score (higher = more potent)
TTTTTCTGACCTGTAGTCTGGT	0.35
TTGAACGCAGGTTGGGACCTGA	0.0552
TTCTTTTACACGCTTGTGCACA	-0.806
ATACCTGCAAGGATGATCCCAC	0.445
ATGTTCAGTATTGCAATCGGGA	-1.33
TTTTCTGACCTGTAGTCTGGTA	-0.377
TTGTGCACAAAATCAACCTTGT	0.469
TTTCTGACCTGTAGTCTGGTAT	-0.224
TTTTGCTGACCTGAAAGTCAAC	-1.46
TATTGCAATCGGGAGCTTCTTC	-0.488
TGTAACTCTTTGACCTTCTCAG	0.0606

What follows are sequences tested against SIRT7 in the same assay as above. Conditions: shRNA.

Sequence	sensor-assay potency score (higher = more potent)
TAACGCTTCTCCCTTTCTGAAG	-1.56
TAGACGACCAAGTATTTGGCGT	-0.403
TCCGTCACATCGAACACCCGCA	-0.639
TTCTGAAGCAGTGTCCACACTC	-0.449
TTCTTTAGAACCTTCAGGCTGG	0.828
TGGGTACTTCTTTAGAACCTTC	-0.762
TGAAGCAGTGTCCACACTCCAT	-1.07
TTGGTCATGCACCAGAGGCGTG	-1.42
TTCTTCACCAGCACGCAGGGGA	-0.0799
TTCTGCACAGCGACTTCCGACT	-1.07
ATGACGTCATCACACTTCCCAT	-1.31
TTCAATGTACATGTTCCCGTGG	0.307

What follows are sequences tested against SIX1 in the same assay as above. Conditions: shRNA.

Sequence	sensor-assay potency score (higher = more potent)
TTCTTGTGCAGGTGGTCGCAGG	-1.02
TTTCTATTTACAAGTGTCCCTA	-0.676
TTCTGAGCTGGACATGAGCGGC	-1.35
TTTATGCGCAAACAACTCCAGA	-1.43
TTGAGTACGCTCTCGTTCTTGT	-0.00831
AACAACTCCAGAAACAAGCTGC	-0.198
ATATTTGTGAAAGTCCACCATT	-0.953
TTAAGCTTGAGATCGCTGTTGG	0.117
TTCTCCTTGAAGCAGTAGCTGG	-1.4
TTGTTTTCGGTGTTCTCCCTTT	-0.196
TTCTATTTACAAGTGTCCCTAG	0.0217
TACAAGTGTCCCTAGTCGCTGC	0.379
